Inconclusive results are not listed. Activity calls are given as the source filed them. The calls were made as follows: active = hit-call score of the fitted dose curve at least 0.9, where 1 is the maximum; inconclusive = response in the unintended direction; inactive = score below 0.9.
Target: human Thyroid Receptor alpha (THRa1), THRA (gene 7067) (UniProt P10827)
Assay: ATG_THRa1_TRANS: Attagene TRANS-FACTORIAL HepG2 Assay for human Thyroid Receptor alpha (THRa1) (AID 2283014)
Protocol: ATG_TRANS is a cell-based, multiplexed-readout assay that uses HepG2, a human liver cell line, with measurements taken at 24 hours after chemical dosing in a 24-well plate.ATG_THRa1_TRANS is one of 30 assay component(s) measured or calculated from the ATG_TRANS assay. It is designed to make measurements of mRNA induction, a form of inducible reporter, as detected with fluorescence intensity signals by Reverse transcription polymerase chain reaction (RT-PCR) and Capillary electrophoresis technology.Data from the assay component ATG_THRa1_TRANS was analyzed into 1 assay endpoint. This assay endpoint, ATG_THRa1_TRANS, was analyzed in the positive analysis fitting direction relative to DMSO as the negative control and baseline of activity. Using a type of inducible reporter, measures of mRNA for gain-of-signal activity can be used to understand the reporter gene at the transcription factor-level as they relate to the gene THRA. Furthermore, this assay endpoint can be referred to as a primary readout, because this assay has produced multiple assay endpoints where this one serves a reporter gene function. To generalize the intended target to other relatable targets, this assay endpoint is annotated to the nuclear receptor intended target family, where the subfamily is non-steroidal.
Human liver HepG2 cells are transiently transfected with multiple reporter transcription units (MRTUs) in 6-well plates using FuGene 6 reagent (Roche; 3 ml FuGene/1 mg DNA). The MRTU constructs are regulated by a cis-regulating element (promoter). […] A major difference between the CIS and TRANS system is that in CIS activities of endogenous TFs are measured, whereas the TRANS assay evaluates changes in activities of exogenous, chimeric NR-Gal4 proteins. […] At the end of 24 hour incubation, total RNA was isolated using TriZol reagent (Invitrogen). The isolated RNA is then reverse-transcribed using oligo(dT) primer and Mo-MLV reverse transcriptase (Invitrogen) with DNAse I (Ambion) treatment for 30 min. The one-tenth of the produced cDNA was amplified by PCR using Taq DNA polymerase (Invitrogen) and two reporter sequence-specific primers. The PCR products were fluorescently labeled by primer extension with 6-arboxyfluorescein (6-FAM) 5'-labeled reporter sequence-specific primer (2 min at 95 C, 20 s at 68 C and 10 min at 72 C) and these products were digested with 5U of HpaI (New England Biolabs) for 2h at 37 C. The fragments were purified using Qiaquick PCR columns (Qiagen), analyzed on an ABI 3130xL genetic analyzer (Applied Biosystems) with peak positions identified by using a set of X-rhodamine (ROX)-labeled MapMarker1000 molecular weight standards (BioVentures). The raw capillary electrophoresis data was processed using Attagraph software (Attagene).

Sequence of human Thyroid Receptor alpha (THRa1), THRA (gene 7067) (P10827 whole entry, looked up): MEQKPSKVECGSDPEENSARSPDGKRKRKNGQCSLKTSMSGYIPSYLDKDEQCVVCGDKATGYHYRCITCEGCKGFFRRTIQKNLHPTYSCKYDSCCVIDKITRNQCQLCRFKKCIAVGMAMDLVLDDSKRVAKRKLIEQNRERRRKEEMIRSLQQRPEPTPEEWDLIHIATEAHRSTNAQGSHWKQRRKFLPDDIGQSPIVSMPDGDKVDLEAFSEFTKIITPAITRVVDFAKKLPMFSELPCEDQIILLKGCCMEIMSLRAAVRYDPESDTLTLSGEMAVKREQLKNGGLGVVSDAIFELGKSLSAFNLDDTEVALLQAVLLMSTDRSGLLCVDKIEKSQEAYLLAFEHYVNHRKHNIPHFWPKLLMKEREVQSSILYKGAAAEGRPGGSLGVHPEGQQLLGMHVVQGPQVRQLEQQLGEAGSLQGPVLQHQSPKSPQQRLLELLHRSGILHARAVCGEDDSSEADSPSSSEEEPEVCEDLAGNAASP

outcome, inactive:
CCCCN, CC(C)Oc1ccccc1O, Cc1cccc(C)c1C, Cc1ccc(C=O)s1, COc1c(Cl)c(Cl)c(Cl)c(Cl)c1Cl, C=O, CCCCCCCCCCCCCC(=O)O, C=C(C)C(=O)NCCCN(C)C, CC(c1cc2ccccc2s1)N(O)C(N)=O (stereo not given), C=CC(=O)OCC(O)COc1ccccc1 (stereo not given), CN1[C@@H]2CC(OC(=O)[C@H](CO)c3ccccc3)C[C@H]1[C@@H]1O[C@@H]12 (stereo not given in full), NCCCN1CCOCC1, CC1(C)C(=O)N(Br)C(=O)N1Cl, FC1(F)C(F)(F)C(F)(F)C2(F)C(F)(C1(F)F)C(F)(F)C(F)(F)C1(F)C(F)(F)C(F)(F)C(F)(F)C(F)(F)C12F (stereo not given), Nc1cc(N)cc(C(=O)O)c1, COc1cc(C(C)(C)C)c(O)c(C(C)(C)C)c1, CN(C)CCCN, C=CCOC(=O)CCC1CCCCC1, Cc1ccccc1C=O, CCN(CC)CCOC(=O)c1ccc(N)cc1, C[C@]12CC[C@H]3[C@@H](CCC4=CC(=O)CC[C@@]43C)[C@@H]1CC[C@@H]2C(=O)CO, O=c1[nH]nnc2ccccc12, CC(C)c1ccc(C(C)C)cc1, OC[C@H]1O[C@H](O[C@]2(CCl)O[C@H](CCl)[C@@H](O)[C@@H]2O)[C@H](O)[C@@H](O)[C@H]1Cl, NCCOCCO, CC(C)=CCO, C=COCCOCCOCCOC=C, C=C[C@@H](C)CCC=C(C)C, CCc1c(C)cc(N)c(CC)c1N, C=C(C)C(=O)Nc1ccc(Cl)c(Cl)c1, CC(C)C1CCC(O)CC1 (stereo not given), CC(=O)[O][Al][O]C(C)=O, COc1cc2ncnc(Nc3cccc(Cl)c3)c2cc1OC, O=C(O)c1ccc([N+](=O)[O-])cc1, CNCCO, Cc1ccc(C(C)C)cc1O, CC(C)=CCC/C(C)=C/COC=O, c1ccc2sc(SN(C3CCCCC3)C3CCCCC3)nc2c1, OCc1cccnc1, CCCCCCCCC

Source: PubChem BioAssay (EPA / NIEHS)
